Values joined by “and” are separate entries in the source; they are usually repeats but may differ in a detail not shown here. Identical values can stand only once. Some structures have more than one record in an assay (separate samples or runs), and their calls can disagree. Active and inactive are the calls of the source. The calls were made as follows: active = hit-call score of the fitted dose curve at least 0.9, where 1 is the maximum; inactive = score below 0.9.

Read-out in assay [1]: urokinase plasminogen activator (uPA), PLAU (gene 5328)
In words: BSK_KF3CT_uPA: BioMAP Diversity Plus: KF3CT Assay for urokinase plasminogen activator (uPA) Biomarker Activity (AID 2283075). Particulars: primary human keratinocytes with fibroblasts; actives raise or lower the signal. The essentials: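 ELISA read-out of uPA 24 h after dosing human skin keratinocytes co-cultured with foreskin fibroblasts. Signal change fitted both ways relative to DMSO; sulforhodamine B on parallel cultures marks overt cytotoxicity.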

Read-out in assay [2]: CD40, CD40 (gene 958)
Kind of assay: BSK_LPS_CD40: BioMAP Diversity Plus: LPS Assay for CD40 Biomarker Activity (AID 2283076). Particulars: primary human HUVEC with PBMC; actives raise or lower the signal. The essentials:
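Primary human umbilical vein endothelial cells co-cultured with peripheral blood mononuclear cells, LPS-stimulated, were dosed with chemical and read 24 h later. CD40 levels were measured by ELISA and fitted bidirectionally against DMSO as negative control and baseline.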

Read-out in assay [3]: E-selectin (Homo sapiens) (UniProt P16581)
In words: BSK_LPS_Eselectin: BioMAP Diversity Plus: LPS Assay for Eselectin Biomarker Activity (AID 2283077). Particulars: primary human HUVEC with PBMC; actives raise or lower the signal. In outline: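 Human umbilical vein endothelial cells co-cultured with peripheral blood mononuclear cells under LPS stimulation; E-selectin measured by ELISA 24 h after chemical dosing. Activity fitted bidirectionally against DMSO as negative control and baseline.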

Read-out in assay [4]: Interleukin-8 (IL8), CXCL8 (gene 3576)
Kind of assay: BSK_LPS_IL8: BioMAP Diversity Plus: LPS Assay for Interleukin-8 (IL8) Biomarker Activity (AID 2283078). Particulars: primary human HUVEC with PBMC; actives raise or lower the signal. The essentials:
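Human umbilical vein endothelial cells co-cultured with PBMC were stimulated with LPS; IL-8 levels were measured by ELISA 24 h after chemical dosing. Activity was fitted bidirectionally against DMSO as negative control and baseline.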

Assay [5] can be described thus: BSK_LPS_SRB: Viability Assessment in the BioMAP Diversity Plus: LPS Assay (AID 2283079).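 Also: total protein by sulforhodamine B absorbance as a cytotoxicity measure; measured one day after compound addition.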 Particulars: primary human HUVEC with PBMC. The essentials: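 Human umbilical vein endothelial cells co-cultured with PBMC (LPS system) were dosed for 24 h. Total protein was stained with 0.1% sulforhodamine B after 10% TCA fixation, read at 560 nm, and fitted bidirectionally against DMSO baseline.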

Read-out in assay [6]: Interleukin-1 alpha (IL1a), IL1A (gene 3552)
In words: BSK_LPS_IL1a: BioMAP Diversity Plus: LPS Assay for Interleukin-1 alpha (IL1a) Biomarker Activity (AID 2283080). Particulars: primary human HUVEC with PBMC; actives raise or lower the signal. The essentials: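 Human umbilical vein endothelial cells co-cultured with peripheral blood mononuclear cells were LPS-stimulated and exposed to test chemicals for 24 h. IL-1 alpha was quantified by ELISA, with bidirectional curve fitting against DMSO as the negative control and baseline.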

Read-out in assay [7]: Monocyte Chemoattractant Protein-1 (MCP1), CCL2 (gene 6347)
Kind of assay: BSK_LPS_MCP1: BioMAP Diversity Plus: LPS Assay for Monocyte Chemoattractant Protein-1 (MCP1) Biomarker Activity (AID 2283081).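 As to AC50: co-culture stimulated with LPS; secreted MCP-1 protein quantified by ELISA in culture supernatant.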 Particulars: primary human HUVEC with PBMC; actives raise or lower the signal. The essentials: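 HUVEC plus PBMC co-culture (human primary cells, LPS system) exposed to test chemical for 24 h; MCP-1 measured by ELISA. Bidirectional curve fitting against DMSO baseline; parallel SRB total-protein staining flags overt cytotoxicity.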

Assay [8] is described as follows: BSK_LPS_PGE2: BioMAP Diversity Plus: LPS Assay for Prostaglandin E2 (PGE2) Biomarker Activity (AID 2283082).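 As to AC50: secreted prostaglandin E2 measured by ELISA in LPS-stimulated co-culture.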 Particulars: primary human HUVEC with PBMC; actives raise or lower the signal. The essentials:
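Primary human endothelial cells and blood mononuclear cells, co-cultured with LPS, receive test chemical; PGE2 ELISA follows at 24 h, with SRB-stained parallel cultures flagging cytotoxicity.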

Read-out in assay [9]: Macrophage colony-stimulating factor (MCSF), CSF1 (gene 1435)
Kind of assay: BSK_LPS_MCSF: BioMAP Diversity Plus: LPS Assay for Macrophage colony-stimulating factor (MCSF) Biomarker Activity (AID 2283083). Particulars: primary human HUVEC with PBMC; actives raise or lower the signal. The essentials:
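Human umbilical vein endothelial cells co-cultured with peripheral blood mononuclear cells were exposed to compound for 24 h. M-CSF levels were measured by ELISA, and bidirectional curve fitting used DMSO as the negative control and baseline.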

Read-out in assay [10]: Tissue Factor, F3 (gene 2152)
Kind of assay: BSK_LPS_TissueFactor: BioMAP Diversity Plus: LPS Assay for Tissue Factor Biomarker Activity (AID 2283084). Particulars: primary human HUVEC with PBMC; actives raise or lower the signal. In outline: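 Human umbilical vein endothelial cells co-cultured with peripheral blood mononuclear cells were dosed and stimulated with LPS. Cell-surface CD142 was quantified by ELISA at 24 h. Activity was fitted bidirectionally against DMSO baseline.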

Read-out in assay [11]: Tumor necrosis factor (Homo sapiens) (UniProt P01375)
In words: BSK_LPS_TNFa: BioMAP Diversity Plus: LPS Assay for Tumour Necrosis Factor alpha (TNFa) Biomarker Activity (AID 2283085).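 As to AC50: TNFa protein level quantified by ELISA in the co-culture.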 Particulars: primary human HUVEC with PBMC; actives raise or lower the signal. In outline:
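ELISA-based TNFa endpoint in a human endothelial–PBMC co-culture sampled 24 h post-exposure. Curves were fitted in both directions using DMSO as baseline of activity.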

Read-out in assay [12]: Vascular cell adhesion molecule 1 (VCAM1), VCAM1 (gene 7412)
In words: BSK_LPS_VCAM1: BioMAP Diversity Plus: LPS Assay for Vascular cell adhesion molecule 1 (VCAM1) Biomarker Activity (AID 2283086). Particulars: primary human HUVEC with PBMC; actives raise or lower the signal. In outline: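 Measured by ELISA: VCAM-1 in LPS-activated HUVEC/PBMC co-cultures 24 h after treatment. Values reflect bidirectional fitting with DMSO as baseline.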

Read-out in assay [13]: CD38, CD38 (gene 952)
In words: BSK_SAg_CD38: BioMAP Diversity Plus: SAg Assay for CD38 Biomarker Activity (AID 2283087). Particulars: primary human HUVEC with PBMC; actives raise or lower the signal. In outline:
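Measures CD38 on a human endothelial/PBMC co-culture driven by SEB and TSST-1, 24 h after compound exposure, using ELISA with fluorescence detection; DMSO defines baseline for bidirectional curve fitting.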

Read-out in assay [14]: CD40, CD40 (gene 958)
Kind of assay: BSK_SAg_CD40: BioMAP Diversity Plus: SAg Assay for CD40 Biomarker Activity (AID 2283088). Particulars: primary human HUVEC with PBMC; actives raise or lower the signal. In outline: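 Human umbilical vein endothelial cells co-cultured with PBMC; CD40 levels measured by ELISA with fluorescence read-out 24 h after chemical dosing. Gain or loss of signal fitted bidirectionally against DMSO baseline.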

Read-out in assay [15]: Monocyte Chemoattractant Protein-1 (MCP1), CCL2 (gene 6347)
Kind of assay: BSK_SAg_MCP1: BioMAP Diversity Plus: SAg Assay for Monocyte Chemoattractant Protein-1 (MCP1) Biomarker Activity (AID 2283090). Particulars: primary human HUVEC with PBMC; actives raise or lower the signal. The essentials:
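Values derive from bidirectional fitting of ELISA-measured MCP1 against DMSO controls. Readings were taken 24 h after dosing human vascular endothelial cells co-cultured with peripheral blood mononuclear cells under superantigen stimulation.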

Read-out in assay [16]: E-selectin (Homo sapiens) (UniProt P16581)
Kind of assay: BSK_SAg_Eselectin: BioMAP Diversity Plus: SAg Assay for Eselectin Biomarker Activity (AID 2283091). Particulars: primary human HUVEC with PBMC; actives raise or lower the signal. In outline:
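HUVEC co-cultured with PBMC, compound dosed then read at 24 h; E-selectin measured by ELISA. Activity fitted bidirectionally against DMSO as negative control and baseline.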

Read-out in assay [17]: Monokine induced gamma interferon (MIG), CXCL9 (gene 4283)
In words: BSK_SAg_MIG: BioMAP Diversity Plus: SAg Assay for Monokine induced gamma interferon (MIG) Biomarker Activity (AID 2283092). Particulars: primary human HUVEC with PBMC; actives raise or lower the signal. In outline: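 HUVEC plus human PBMC co-culture, chemicals dosed and MIG (CXCL9) quantified by ELISA at 24 h. Bidirectional curve fitting against DMSO as negative control and baseline, so both gain and loss of signal count as activity.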

Assay [18] is described as follows: BSK_SAg_PBMCCytotoxicity: PBMC Cytotoxicity Assessment in the BioMAP Diversity Plus: SAg Assay (AID 2283093).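 Also: PBMC superantigen activated with SEB plus TSST-1 one hour after compound addition; PBMC viability measured as Alamar Blue reduction fluorescence at 546/580 nm; fitted both ways against DMSO so a hit may be loss or gain of signal.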 Particulars: primary human HUVEC with PBMC. The essentials:
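Alamar Blue reduction (6 h, ex/em 546/580 nm) read after 90 h culture of PBMC pre-dosed 1 h then stimulated with SEB plus TSST-1, 20 ng/mL each. Gain or loss of signal fitted relative to DMSO.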

Read-out in assay [19]: Interleukin-8 (IL8), CXCL8 (gene 3576)
Kind of assay: BSK_SAg_IL8: BioMAP Diversity Plus: SAg Assay for Interleukin-8 (IL8) Biomarker Activity (AID 2283094). Particulars: primary human HUVEC with PBMC; actives raise or lower the signal. In outline:
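Primary human endothelial cells with PBMC, exposed 24 h; IL-8 determined by ELISA, analysed bidirectionally relative to DMSO.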

Assay [20] can be described thus: BSK_SAg_Proliferation: Cell Proliferation Assessment in the BioMAP Diversity Plus: SAg Assay (AID 2283095).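 Also: relative cell number as total protein by SRB absorbance in sub-confluent culture.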 Particulars: primary human HUVEC with PBMC. In outline:
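A human primary co-culture of umbilical vein endothelium and blood mononuclear cells receives compound; relative cell number is quantified at 96 h by SRB staining and 560 nm absorbance, with DMSO-referenced bidirectional curve fitting.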

Chain of Tumor necrosis factor (Homo sapiens) (P01375 whole entry, looked up): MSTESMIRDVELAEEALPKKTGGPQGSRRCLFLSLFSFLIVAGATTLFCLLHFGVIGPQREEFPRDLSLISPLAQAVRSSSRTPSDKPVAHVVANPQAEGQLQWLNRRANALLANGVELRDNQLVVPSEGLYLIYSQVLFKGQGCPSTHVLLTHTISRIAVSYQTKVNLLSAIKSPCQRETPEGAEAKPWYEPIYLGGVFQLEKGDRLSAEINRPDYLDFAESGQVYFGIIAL
Chain of E-selectin (Homo sapiens) (P16581 whole entry, looked up): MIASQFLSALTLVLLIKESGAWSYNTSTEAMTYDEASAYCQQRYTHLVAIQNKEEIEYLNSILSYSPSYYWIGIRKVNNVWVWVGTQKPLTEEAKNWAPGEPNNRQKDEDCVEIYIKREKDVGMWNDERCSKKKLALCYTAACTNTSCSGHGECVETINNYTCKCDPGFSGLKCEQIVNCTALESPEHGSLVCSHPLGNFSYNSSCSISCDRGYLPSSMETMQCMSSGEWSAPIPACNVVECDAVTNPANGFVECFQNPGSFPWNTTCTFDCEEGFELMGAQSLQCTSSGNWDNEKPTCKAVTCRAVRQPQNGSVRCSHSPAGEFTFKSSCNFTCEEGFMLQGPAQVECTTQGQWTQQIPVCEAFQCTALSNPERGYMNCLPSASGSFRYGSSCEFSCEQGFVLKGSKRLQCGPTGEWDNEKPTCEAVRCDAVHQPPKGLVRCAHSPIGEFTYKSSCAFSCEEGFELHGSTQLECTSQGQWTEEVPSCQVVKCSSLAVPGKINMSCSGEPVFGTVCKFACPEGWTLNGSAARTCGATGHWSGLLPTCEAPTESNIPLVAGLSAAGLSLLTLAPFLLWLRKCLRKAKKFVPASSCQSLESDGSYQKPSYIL

On to `O=C(Nc1ccccc1SSc1ccccc1NC(=O)c1ccccc1)c1ccccc1`, for which the result in assay [1], in [3], in assay [7], in [8], in [10] and in assay [15] was inactive. The result in assay [16] and in assay [17] was inactive. For the same compound, the AC50 (commonly the midpoint of the concentration-response curve, whichever way the signal moves) in assay [2] is 4.75 µM (active); in assay [4], 5.19 µM (active); in assay [5] it was 5.31 µM (active); in assay [6], 2.65 µM (active); in assay [9], 5.44 µM (active); in assay [11], 5.18 µM (active). In addition, the AC50 is 9.83 µM (active) in assay [12]; 5.21 µM (active) in assay [13]; 8.91 µM (active) in assay [14]; 2.78 µM (active) in assay [18]; 6.04 µM (active) in assay [19]; 3.19 µM (active) in assay [20].

As to `Nc1ccc(N)c(Cl)c1`, the outcome in [1], in [3], in assay [4], in assay [11] and in assay [19] was inactive. Moreover, the AC50 was 3.22 µM (active) and 2.55 µM (active) in [2]; 13.9 µM (active) in [3]; 7.92 µM (active) in assay [4]; 25.9 µM (active) and 32.6 µM (active) in assay [5]; 4.62 µM (active) and 33.4 µM (active) in assay [6]; 32.7 µM (active) and 32.2 µM (active) in assay [7]. Further, the AC50 in assay [8] was 20 µM (active) and 13 µM (active); in [9], 8.8 µM (active) and 15.4 µM (active); in assay [10], 3.97 µM (active) and 3.44 µM (active); in assay [11] it was 11.6 µM (active); in assay [12], 5.43 µM (active) and 5.78 µM (active); in assay [13], 15.9 µM (active). Further, the AC50 is 26.4 µM (active) and 21.7 µM (active) in assay [14]; 30.8 µM (active) and 31.3 µM (active) in [15]; 19.4 µM (active) and 22.2 µM (active) in assay [16]; 30.4 µM (active) and 31.3 µM (active) in assay [17]; 16.4 µM (active) and 15.4 µM (active) in [18]; 30.8 µM (active) in [19]. Moreover, the concentration at half-maximal activity (AC50) in assay [20] was 14.8 µM (active) and 12.7 µM (active).

For the origin of these results see PubChem BioAssay (EPA / NIEHS).
